Measurements as given in PubChem BioAssay (Tox21).
A number with no mark means an inactive call. Inconclusive results are not listed. Where a call stands in place of a potency, no number is given. Calls of active or inactive are those of the source. Unless noted, calls come from the whole dose curve.

What was measured:
[1] = Nuclear factor erythroid 2-related factor 2/antioxidant responsive element (Nrf2/ARE) small molecule agonists: qHTS cell viability counter screen in human keratinocytes (AID 1919968; active = well fitted curve in the direction sought with a large enough effect in the repeat runs; an effect the other way counts as inactive or inconclusive; note: nearly all actives have a fitted effect of over 55% in size; note: potency is the fitted concentration of half-maximal effect)
Outline: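 Measured as CellTiter-Fluor fluorescence, this readout tracks cytotoxicity in the same wells as the ARE-luciferase screen. HaCaT reporter cells (1,500/well) received compounds after a 5 h pre-incubation and were exposed for 23 h.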

[2] = target: Gonadotropin-releasing hormone receptor (Homo sapiens) (UniProt P30968); experiment: Human gonadotropin-releasing hormone receptor (GnRHR) small molecule agonists, calcium flux assay in GnRHR-HEK293 cells (AID 1920063); note: nearly all actives have a fitted effect of over 35% in size
Gonadotropin-releasing hormone receptor (Homo sapiens), sequence (P30968 whole entry, looked up): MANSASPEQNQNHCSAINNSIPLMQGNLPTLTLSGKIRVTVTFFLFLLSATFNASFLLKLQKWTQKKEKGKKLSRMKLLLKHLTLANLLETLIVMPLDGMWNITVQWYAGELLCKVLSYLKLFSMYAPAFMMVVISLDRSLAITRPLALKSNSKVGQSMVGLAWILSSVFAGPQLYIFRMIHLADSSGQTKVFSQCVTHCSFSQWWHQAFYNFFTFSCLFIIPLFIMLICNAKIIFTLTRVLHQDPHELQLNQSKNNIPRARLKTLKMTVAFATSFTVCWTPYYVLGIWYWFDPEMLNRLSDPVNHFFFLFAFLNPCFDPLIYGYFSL
Outline: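 Fluorescence kinetics (480 nm excitation, 540 nm emission; 3 min, 1 s steps) report calcium mobilisation in human GnRHR-HEK293 cells in agonist mode. Dye incubation: 1 h, 37 C.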

[3] = target: KiSS-1 receptor (Homo sapiens) (UniProt Q969F8); experiment: Human kisspeptin (KISS1R) small molecule agonists, calcium flux assay in KISS1R-HEK293 cells (AID 1920064; active = well fitted curve in the direction sought with a large enough effect in the repeat runs; an effect the other way counts as inactive or inconclusive)
KiSS-1 receptor (Homo sapiens), sequence (Q969F8 whole entry, looked up): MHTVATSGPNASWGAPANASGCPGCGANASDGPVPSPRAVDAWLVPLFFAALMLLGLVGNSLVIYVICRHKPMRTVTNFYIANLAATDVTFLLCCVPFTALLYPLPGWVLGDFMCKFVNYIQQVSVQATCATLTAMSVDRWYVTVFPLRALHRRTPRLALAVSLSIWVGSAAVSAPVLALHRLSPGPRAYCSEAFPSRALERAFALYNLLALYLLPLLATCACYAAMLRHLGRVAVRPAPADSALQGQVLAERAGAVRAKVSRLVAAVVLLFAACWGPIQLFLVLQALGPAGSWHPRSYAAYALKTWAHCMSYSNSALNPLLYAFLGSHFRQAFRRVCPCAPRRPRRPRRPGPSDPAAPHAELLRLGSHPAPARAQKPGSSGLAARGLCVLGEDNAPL
Outline: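 Measures KISS1R agonism through calcium-sensitive dye fluorescence in stably transfected HEK293 cells, read for 3 min after pin-tool compound delivery; 15-point titrations in triplicate.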

[4] = G protein-coupled receptor (GPCR) small molecule agonists, calcium flux assay: HEK293 wild type cell line counter screen (AID 1920065)
Outline: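 Readout: fluorescence at 480 nm excitation/540 nm emission, sampled at 1 s intervals for 3 min. Cells had been cultured 18 h, then dye-loaded 1 h at 37 C before compound or ATP addition.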

[5] = p53 small molecule agonists, cell-based qHTS assay with human liver microsomes (AID 1963577);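 note: p53 response element beta-lactamase reporter cells with liver microsomes plus NADPH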
Outline: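 With metabolic activation: human liver microsomes (0.5 mg/mL final) plus NADPH (0.5 mg/mL final) added alongside compounds to p53RE-bla cells; 16 h 37 C exposure; beta-lactamase read by LiveBLAzer fluorescence.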

[6] = p53 small molecule agonists, cell-based qHTS assay with rat liver microsomes (AID 1963578)
Outline: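 Metabolic activation by rat liver microsomes and NADPH, each 0.5 mg/mL final, added right after compounds to p53RE-bla reporter cells (4,000/well, plated 5 h earlier). 16 h at 37 C, then LiveBLAzer substrate for 2 h at room temperature in the dark; fluorescence read-out.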

[7] = p53 small molecule agonists, cell-based qHTS assay with human liver microsomes: qHTS cell viability counter screen (AID 1963579); note: nearly all actives have a fitted effect of over 45% in size
Outline: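 Metabolic activation used human liver microsomes and NADPH, both 0.5 mg/mL final, over 16 hours at 37 C on p53RE-bla cells (4,000/well). Cytotoxicity measured by CellTiter-Glo luminescence, 30 min at room temperature.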

[8] = p53 small molecule agonists, cell-based qHTS assay: qHTS cell viability counter screen (AID 1963581); note: nearly all actives have a fitted effect of over 45% in size
Outline: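 In the same plates used for the p53 bla reporter, HCT-116 cells given compounds for 16 h at 37 C received CellTiter-Glo; luminescence was recorded 30 min later at room temperature.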

[9] = p53 small molecule agonists, cell-based qHTS assay (AID 1963582; active = well fitted activation curve with a large enough effect in the signal ratio in the repeat runs, not every such curve was filed as active; the % refers to the signal ratio)
Outline: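 Compounds are pin-transferred in DMSO onto p53RE-bla cells and incubated 16 h at 37 C. The B/G FRET beta-lactamase substrate is then applied for 2 h at RT and fluorescence recorded.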

[10] = target: 5-hydroxytryptamine receptor 2A (Homo sapiens) (UniProt P28223); experiment: 5-hydroxytryptamine receptor 2A (HTR2A) small molecule antagonists, cell-based qHTS assay (AID 1963586); note: nearly all actives have a fitted effect of over 45% in size
5-hydroxytryptamine receptor 2A (Homo sapiens), sequence (P28223 whole entry, looked up): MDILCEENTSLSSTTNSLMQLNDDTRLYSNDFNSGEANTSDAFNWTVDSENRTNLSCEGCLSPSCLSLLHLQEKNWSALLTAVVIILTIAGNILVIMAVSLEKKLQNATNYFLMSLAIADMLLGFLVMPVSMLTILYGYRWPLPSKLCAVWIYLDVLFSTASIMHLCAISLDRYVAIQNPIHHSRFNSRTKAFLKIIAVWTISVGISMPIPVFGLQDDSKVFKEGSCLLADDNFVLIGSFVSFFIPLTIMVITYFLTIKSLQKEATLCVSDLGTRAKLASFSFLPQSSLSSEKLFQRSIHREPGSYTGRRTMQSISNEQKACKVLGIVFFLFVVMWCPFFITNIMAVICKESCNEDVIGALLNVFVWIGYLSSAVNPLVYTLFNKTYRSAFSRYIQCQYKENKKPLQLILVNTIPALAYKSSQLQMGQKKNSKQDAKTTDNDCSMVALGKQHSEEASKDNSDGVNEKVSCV
Outline: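 Antagonist-mode intracellular calcium assay: DOI (4 nM) added after 5 min compound pre-incubation at room temperature to dye-loaded HTR2A-CHO cells. Fluorescence followed for 3 min, sampled every second.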

[11] = target: 5-hydroxytryptamine receptor 2A (Homo sapiens) (UniProt P28223); experiment: 5-hydroxytryptamine receptor 2A (HTR2A) small molecule agonists, cell-based qHTS assay (AID 1963587); note: nearly all actives have a fitted effect of over 30% in size
Outline: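 CHO cells stably expressing human HTR2A, plated 18 h, loaded with calcium dye 1 h at 37 C. Agonist mode: compounds added and intracellular calcium fluorescence recorded kinetically for 2 min at 1 sec intervals.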

[12] = target: Muscarinic acetylcholine receptor M1 (Homo sapiens) (UniProt P11229); experiment: Cholinergic receptor muscarinic 1 (CHRM1) small molecule antagonists, cell-based qHTS assay (AID 1963588); note: nearly all actives have a fitted effect of over 40% in size
Muscarinic acetylcholine receptor M1 (Homo sapiens), sequence (P11229 whole entry, looked up): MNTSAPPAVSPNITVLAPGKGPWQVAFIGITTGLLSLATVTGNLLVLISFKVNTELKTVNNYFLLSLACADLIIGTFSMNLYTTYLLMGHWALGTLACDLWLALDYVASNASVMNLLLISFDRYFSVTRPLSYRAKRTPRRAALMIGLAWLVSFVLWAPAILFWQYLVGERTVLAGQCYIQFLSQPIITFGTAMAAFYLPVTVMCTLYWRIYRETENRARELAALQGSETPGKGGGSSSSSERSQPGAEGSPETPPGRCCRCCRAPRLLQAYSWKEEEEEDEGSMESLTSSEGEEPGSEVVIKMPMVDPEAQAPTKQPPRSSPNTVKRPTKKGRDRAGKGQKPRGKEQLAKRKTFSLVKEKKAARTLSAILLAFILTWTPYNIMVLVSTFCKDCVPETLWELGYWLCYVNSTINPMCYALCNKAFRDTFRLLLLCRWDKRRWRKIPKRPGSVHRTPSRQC
Outline: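 CHRM1-CHO calcium-flux assay, antagonist mode. Cells were seeded 18 h, dye-loaded 1 h at 37 C and given compound for 5 min at RT, then acetylcholine was added at 50nM. FDSS fluorescence was read 3 min; 15 concentrations, three runs.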

[13] = target: Muscarinic acetylcholine receptor M1 (Homo sapiens) (UniProt P11229); experiment: Cholinergic receptor muscarinic 1 (CHRM1) small molecule agonists, cell-based qHTS assay (AID 1963589); note: nearly all actives have a fitted effect of over 35% in size
Outline: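 Each compound was tested at 15 concentrations across three independent runs on dye-loaded CHO cells stably expressing human CHRM1, reading intracellular calcium fluorescence kinetically at 1 sec intervals.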

[14] = cAMP Responsive Elements (CRE) small molecule agonists, cell-based qHTS assay (AID 1963590)
Outline: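 Cell line: CRE-bla HEK 293T; medium DMEM/10% dialyzed FBS/0.1 mM NEAA/1 mM pyruvate/25 mM HEPES; 3 h compound exposure; beta-lactamase FRET readout after 2 h substrate loading at RT.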

[15] = cAMP Responsive Elements (CRE) small molecule antagonists, cell-based qHTS assay (AID 1963591; active = well fitted inhibition curve with a large enough effect in the signal ratio in the repeat runs, not every such curve was filed as active; the % refers to the signal ratio)
Outline: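 Inhibition of NKH477-driven (0.25 uM final) CRE-beta-lactamase signal in HEK293T cells, 3 h compound exposure at 37 °C, detected by FRET substrate fluorescence.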

[16] = target: Beta-2 adrenergic receptor (Homo sapiens) (UniProt P07550); experiment: Adrenergic beta2 receptor (ADRB2) small molecule antagonists, cell-based qHTS assay (AID 1963592); note: series mostly up to about 92 µM; nearly all actives have a fitted effect of over 50% in size
Beta-2 adrenergic receptor (Homo sapiens), sequence (P07550 whole entry, looked up): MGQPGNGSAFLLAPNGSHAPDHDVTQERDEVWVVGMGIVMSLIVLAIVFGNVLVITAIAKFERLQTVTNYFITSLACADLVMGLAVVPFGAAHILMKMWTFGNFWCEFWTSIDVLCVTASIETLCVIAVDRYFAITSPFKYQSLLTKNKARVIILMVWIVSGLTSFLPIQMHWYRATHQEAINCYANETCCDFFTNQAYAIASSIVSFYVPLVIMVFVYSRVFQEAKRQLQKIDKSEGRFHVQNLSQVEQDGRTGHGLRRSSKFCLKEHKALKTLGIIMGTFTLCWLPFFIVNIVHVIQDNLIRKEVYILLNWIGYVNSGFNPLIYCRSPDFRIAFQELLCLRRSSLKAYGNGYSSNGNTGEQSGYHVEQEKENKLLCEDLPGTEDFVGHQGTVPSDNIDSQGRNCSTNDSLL
Outline: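 Cells (CHO, stable ADRB2 overexpression) incubated 18-20hr at 37C; compounds added from DMSO; agonist mix (1nM isoproterenol, 100uM IBMX, 25uM Ro-20-1724) added; 0.5hr RT; d2-cAMP and anti-cAMP-cryptate added; 1hr RT; 665/615 nm read.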

[17] = target: Beta-2 adrenergic receptor (Homo sapiens) (UniProt P07550); experiment: Adrenergic beta2 receptor (ADRB2) small molecule agonists, cell-based qHTS assay (AID 1963593);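 note: CHO cells stably overexpressing human ADRB2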
Outline: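 CHO cells stably over-expressing ADRB2 were plated overnight at 37C, then dosed with compounds plus a stimulation mix containing 100uM IBMX and 25uM Ro-20-1724 for 0.5hr at room temperature. cAMP was measured by HTRF competition, 1hr.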

[18] = target: D(2) dopamine receptor (Homo sapiens) (UniProt P14416); experiment: Dopamine D2 receptor (DRD2) small molecule agonists, cell-based qHTS assay (AID 1963594); note: nearly all actives have a fitted effect of over 35% in size
D(2) dopamine receptor (Homo sapiens), sequence (P14416 whole entry, looked up): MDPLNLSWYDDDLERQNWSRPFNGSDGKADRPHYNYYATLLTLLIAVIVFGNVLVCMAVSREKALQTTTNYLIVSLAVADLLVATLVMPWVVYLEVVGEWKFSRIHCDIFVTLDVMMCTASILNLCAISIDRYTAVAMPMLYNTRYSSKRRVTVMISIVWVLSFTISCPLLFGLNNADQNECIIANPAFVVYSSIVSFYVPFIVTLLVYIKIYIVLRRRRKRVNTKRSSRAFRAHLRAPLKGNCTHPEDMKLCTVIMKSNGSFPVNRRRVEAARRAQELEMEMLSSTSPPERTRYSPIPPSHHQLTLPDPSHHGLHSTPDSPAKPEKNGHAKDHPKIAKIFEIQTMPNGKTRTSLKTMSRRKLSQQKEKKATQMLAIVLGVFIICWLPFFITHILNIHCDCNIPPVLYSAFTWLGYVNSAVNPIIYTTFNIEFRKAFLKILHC
Outline: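 HEK293 cells stably expressing human DRD2, pre-treated with PDE inhibitor Ro20-1724 (0.1 mM final) and compound 10 min at room temperature, then stimulated with NKH477 (200nM […]) for 30 min. cAMP read by HTRF (665/620 nm).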

[19] = target: D(2) dopamine receptor (Homo sapiens) (UniProt P14416); experiment: Dopamine D2 receptor (DRD2) small molecule antagonists, cell-based qHTS assay (AID 1963595; active = well fitted inhibition curve with a large enough effect in the signal ratio in the repeat runs, with a control signal flat; the % refers to the signal ratio)
Outline: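 Stable D2 receptor HEK293 line, 24 h after seeding. Compound preincubated 10 min, then quinpirole (12 nM) with forskolin analogue NKH477 (200 nM), 30 min, room temperature. Detection by time-resolved FRET of cAMP.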

[20] = p53 small molecule agonists, cell-based qHTS assay with rat liver microsomes: qHTS cell viability counter screen (AID 1963580); note: nearly all actives have a fitted effect of over 45% in size
Outline: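 p53RE-bla HCT-116 cells were exposed 16 h at 37 C to compounds with rat liver microsomes (0.5 mg/mL) and NADPH (0.5 mg/mL). Viability was measured in the same wells as ATP content by CellTiter-Glo luminescence.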

Row | Compound | Potency [1] | Potency [2] | Potency [3] | Potency [4] | Potency [5] | Potency [6] | Potency [7] | Potency [8] | Potency [9] | Potency [10] | Potency [11] | Potency [12] | Potency [13] | Potency [14] | Potency [15] | Potency [16] | Potency [17] | Potency [18] | Potency [19] | Potency [20]
1 | CC(C)CCOC(=O)/C=C/c1ccccc1 | inactive | inactive | inactive | inactive | inactive | inactive | inactive | inactive | inactive | inactive | inactive | inactive | inactive | inactive | inactive | inactive | inactive | inactive | inactive | 
2 | CC(C)c1ccccc1 | inactive | inactive | inactive | inactive | inactive | inactive | inactive | inactive | inactive | inactive | inactive | inactive | inactive | inactive |  | inactive |  | inactive | inactive | 
3 | O=C1c2ccccc2C(=O)c2c(O)ccc(O)c21 | inactive | inactive | inactive | inactive | inactive | inactive | inactive | inactive | inactive | inactive | inactive |  | inactive |  | inactive | inactive | inactive | inactive | inactive | 
4 | C=C(C)[C@@H]1CC=C(C)CC1 | inactive | inactive | inactive | inactive | inactive | inactive | inactive | inactive | inactive | inactive | inactive | inactive | inactive |  | inactive | inactive | inactive | inactive | inactive | 
5 | CCCOC(=O)c1c(Cl)c(Cl)c(Cl)c(Cl)c1C(=O)OCCC | inactive | inactive | inactive | inactive | inactive | inactive | inactive | inactive |  | inactive | inactive | inactive | inactive | inactive | inactive | inactive | inactive | inactive | inactive | 
6 | c1ccc2c(c1)ccc1c3ccccc3ccc21 | inactive | inactive | inactive | inactive | inactive | inactive | inactive | inactive | inactive | inactive | inactive | inactive | inactive |  | inactive | inactive |  | inactive | inactive | 
7 | O=C1NC(=O)C2CC=CCC12 (stereo not drawn) | inactive | inactive | inactive | inactive | inactive | inactive |  | inactive | inactive | inactive | inactive | inactive | inactive | inactive | inactive | inactive |  | inactive | inactive | inactive
8 | Cc1cc(O)c2ccccc2c1O | 13.3 µM (active) | inactive | inactive | inactive | inactive | inactive | inactive |  |  | inactive | inactive | inactive | inactive |  |  | inactive |  | inactive | inactive | 
9 | CO | inactive | inactive | inactive | inactive | inactive | inactive |  | inactive |  | inactive | inactive |  | inactive | inactive | inactive | inactive | inactive | inactive | inactive | inactive
10 | COCCOC[C@H](CC1(C(=O)NC2CCC(C(=O)O)CC2)CCCC1)C(=O)Oc1ccc2c(c1)CCC2 (stereo partly drawn) | inactive | inactive | inactive | inactive | inactive |  | inactive | inactive | inactive | inactive | inactive | inactive | inactive | inactive |  | inactive |  | inactive | inactive | 
11 | CCN(CCC#N)c1ccc(N=Nc2c(Cl)cc([N+](=O)[O-])cc2Cl)cc1 | inactive | inactive | inactive | inactive | inactive |  | inactive | inactive | inactive | inactive | inactive | inactive | inactive | inactive | inactive | inactive |  | inactive | inactive | inactive
12 | CCCC(=O)OC(C)(C)Cc1ccccc1 | inactive | inactive | inactive | inactive |  | inactive | inactive | inactive | inactive | inactive | inactive | inactive | inactive | inactive | inactive |  |  | inactive | inactive | inactive
13 | COc1cccc(N)c1 | inactive | inactive | inactive | inactive |  | inactive | inactive | inactive | inactive | inactive | inactive | inactive | inactive | inactive |  | inactive |  | inactive | inactive | inactive
14 | CCCCCCCCCC(C)C=O (stereo not drawn) | inactive | inactive | inactive | inactive | inactive | inactive |  |  |  | inactive | inactive | inactive | inactive |  | inactive | inactive |  | inactive |  | inactive
15 | Cc1cc(Cl)c(C)cc1Cl | inactive | inactive | inactive | inactive | inactive |  | inactive | inactive | inactive | inactive | inactive | inactive | inactive | inactive | inactive | inactive | inactive | inactive | inactive | 
16 | [Cl][Au]([Cl])[Cl] | 3.06 µM (active) | inactive | inactive | inactive | inactive | inactive |  |  |  | inactive | inactive | inactive | inactive |  |  | inactive | inactive | inactive |  | 
